Measurements taken from PubChem BioAssay (NCI).
The panel holds about 83,000 compounds, 20% with a hit somewhere; the sample as a whole holds those more often.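 Growth was measured after 48 h exposure to one concentration of compound in 96-well plates. Values under 10 count as active.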 Values without a mark were called inactive. The source made the active and inactive calls.

What was measured:
Assay in all cases: NCI-60 one-dose screen, 48 h (100 = growth as untreated, 0 = no growth, -100 = all killed)
Settings in all cases: 10 µM unless noted
DU-145 prostate = system: DU-145 prostate
K-562 leukemia = system: K-562 leukemia
MALME-3M melanoma = system: MALME-3M melanoma
MDA-MB-231 breast = system: MDA-MB-231 breast
RXF 393 renal = system: RXF 393 renal
SF-268 CNS = system: SF-268 CNS
SF-295 CNS = system: SF-295 CNS
SF-539 CNS = system: SF-539 CNS
UACC-257 melanoma = system: UACC-257 melanoma
M14 melanoma = system: M14 melanoma

Compound	growth (DU-145 prostate)	growth (K-562 leukemia)	growth (MALME-3M melanoma)	growth (MDA-MB-231 breast)	growth (RXF 393 renal)	growth (SF-268 CNS)	growth (SF-295 CNS)	growth (SF-539 CNS)	growth (UACC-257 melanoma)	growth (M14 melanoma)
CN1CC[C@@H]2[C@@]3(C)CC[C@H](O)C(C)(C)[C@@H]3CC[C@@]2(C)[C@]2(C)CC[C@@]3(CO)CCC(C)(C)C[C@@H]3C12 (stereo not given in full)	103%	21.5%	84.3%	85%	77.2%	96.7%	104%	74.9%	49.1%	58.6%
CN1CCN(c2ccc(Nc3nc(NCCCNS(=O)(=O)c4ccc(C(F)(F)F)cc4)c4sccc4n3)cc2)CC1	-8.78% (active)	5.24% (active)	-87.8% (active)	-60.1% (active)	-87% (active)	-53.3% (active)	-74.6% (active)	-92.6% (active)	-91.7% (active)	-80.5% (active)
CC(C)(C)OC(=O)NCc1ccc(CNc2c([N+](=O)[O-])cnc3ccccc23)cc1	77.4%	28.5%	86.4%	72.8%	105%	77%	33.4%	82.8%	49%	76%
CCOC(=O)c1c(NC(=O)c2cccc(C(F)(F)F)c2)sc2c3c(ccc12)OCN(C)C3	-16.8% (active)	-64.1% (active)	-53.9% (active)	-95.9% (active)	-91.4% (active)	-57.3% (active)	44.6%	-0.959% (active)	30.8%	-17% (active)
CCCCN1C(=O)/C(=c2\sc3n(c2=O)C2C(NN=3)N(CC)C(=O)N2CC)c2cc(C)ccc21 (stereo not given)	98.7%	79.8%	89.3%	79.5%	61.2%	87%	99.6%	67%	98.7%	107%
CCN(CC)c1ccc(/C=N/NC(=O)c2ccc(S(N)(=O)=O)cc2)cc1	34.7%	14.7%	8.81% (active)	38.3%	-6.07% (active)	29.4%	16%	17%	2.22% (active)	-1.23% (active)
COc1cc(OC)cc(-c2cc(-c3c[nH]c4ccccc34)nc(-c3c[nH]c4ccccc34)c2C#N)c1	101%	93.2%	108%	101%	108%	100%	101%	94.2%	112%	95%
CS(=O)(=O)c1nccc(-c2c(-c3cccc(OCc4ccc(Cl)c(C(F)(F)F)c4)c3)nc3sccn23)n1	-25% (active)	14.2%	88.3%	84.4%	78%	104%	95%	93.3%	66.9%	72.9%
NC(=S)n1c(=O)n(-c2cccc(C(F)(F)F)c2)c(=O)c2cc(-c3ccc(F)cc3F)ccc21	24.5%	8.79% (active)	-17.5% (active)	-11.3% (active)	0.891% (active)	13.3%	-12% (active)	17.2%	-7.03% (active)	14.5%
CC(C)NC(=O)c1cc(-c2ccc(NC(=O)Nc3ccc(F)c(C(F)(F)F)c3)cc2)nc2cccnc12	100%	84.2%	123%	92.3%	81.9%	92%	86.2%	90.3%	101%	92.3%
CC1=C(C)C(=O)C(Nc2ccc3c(c2)OCCO3)=C(Br)C1=O	107%	4.46% (active)	122%	88.3%	100%	97.8%	94.7%	105%	102%	106%
CC(=O)C1=C(C)NC(NNc2ccccc2)=NC1c1ccc([N+](=O)[O-])cc1 (stereo not given)	99.4%	49%	116%	88.1%	102%	80.7%	87.4%	99.9%	104%	101%
CN1CCC[C@]2(C)[C@H]3CC[C@@H]4[C@@H]5[C@H]6OC[C@@]5(CCC6(C)C)CC[C@@]4(C)[C@]3(C)CC[C@H]2C1(C)C	56.2%	4.84% (active)	89.1%	67.3%	74.5%	103%	103%	78.4%	107%	97.9%
CCCCCCOC(=O)c1cc(-c2ccc(F)cc2)nc2ccccc12	105%	101%	97.1%	85.6%	96.8%	96.1%	98%	99.9%	99.1%	96.9%
NCCNC(=O)c1cccc(COc2ccccc2NC(=O)c2cc(Cl)c(Cl)[nH]2)c1	92.6%	5.92% (active)	100%	106%	93.5%	90.2%	105%	97.6%	98.9%	101%
CC(=O)Nc1cc(N2CCOCC2)c2nc(NC(=O)c3[nH]c(C)c(Cl)c3Cl)sc2c1	58.1%	81.4%	54.7%	62.2%	19.2%	93.9%	50.8%	48.7%	84.8%	72.1%
CCCCCCCCCCCC(=O)NC(C)(C)C(=O)N1CCCC1C(=O)NC(C)(C)C(=O)NC(C)(C)C(=O)N1CCCC1C(=O)NC(C)(C)C(=O)NC(C)(C)C(=O)N1CCCC1C(=O)NC(C)C(=O)NCCC(=O)NC(C)C(=O)NC(C)(C)C(=O)NC(C)(C)C(=O)NC(C)(C)C(=O)NCCC(=O)NC(C)(C)C(=O)NC(C)(C)C(=O)NC(C)(C)C(=O)NC(C)C(=O)NCCC(=O)O (stereo not given)	-99.4% (active)	-65.4% (active)	-89.4% (active)	-87.5% (active)	-94.5% (active)	-60.6% (active)	-97.1% (active)	-92% (active)	-91.8% (active)	-97.3% (active)
COc1ccc(N2CCN(C3=C(Cl)C(=O)c4ncccc4C3=O)CC2)cc1	5.58% (active)	6.59% (active)	23.7%	62.5%	15.2%	86%	108%	89.6%	24.6%	45.6%
COc1ccc2[nH]cc(/C=N/Nc3ccnc4cc(Cl)ccc34)c2c1	-98.9% (active)	-4.83% (active)	-97.7% (active)	-93.9% (active)	-100% (active)	-60.7% (active)	-100% (active)	-100% (active)	-84.2% (active)	-79.7% (active)
Nc1ccc(Nc2ncnc3sc4c(c23)CCN(Cc2ccccc2)C4)cc1	106%	96.7%	103%	86.6%	91.2%	101%	97.8%	78.5%	106%	106%
CCc1nnc(NC(=O)c2cc(-c3ccc(Cl)cc3Cl)oc2C)s1	93.5%	86%	88.3%	91.5%	109%	89.3%	94.2%	92.4%	103%	93.3%
O=C(CCCCCCN1CC(=O)N2[C@@H](c3cccs3)c3[nH]c4ccccc4c3C[C@H]2C1=O)NO	90.2%	64.7%	27.2%	93.7%	89.3%	101%	96.9%	73.8%	66.9%	84.3%
CN(C)c1cccc2c(S(=O)(=O)Nc3cccc(-c4csc(NC(=O)CCCCCN5CCN(CCO)CC5)n4)c3)cccc12	90.6%	7.77% (active)	55.9%	84.1%	66.7%	93.5%	60.5%	54.7%	78.3%	73.7%
NS(=O)(=O)c1ccc(Nc2nc(N/N=C/c3ccc4c(c3)OCO4)nc(Nc3ccccc3)n2)cc1	41%	33.2%	58.6%	59.6%	22.4%	42.6%	64.5%	16.7%	84.6%	38.7%
O=C1Nc2cc(Cl)ccc2/C1=C\c1ccc(OCc2ccccc2)cc1	101%	93.1%	115%	104%	114%	94.5%	115%	94.5%	116%	96.2%
Cc1ccc(NC(=O)/C=C/c2ccc(OCCCOc3ccc4c(C)cc(=O)oc4c3)cc2)cc1	60.6%	90.7%	44.8%	54.6%	44.1%	39.1%	50.1%	57.8%	69.8%	88.3%
